SENP8 block-1 = SENP8 (human) protease inhibition. Q96LD8. recombinant SENP8, Nedd8 substrate fluorescence. inhibition, % at 20 µM. 0.64% of 360,000 active. AID 602440; in the data active = inhibition mostly above about 40%, no sharp cut-off; inactive = mostly below about 27%
SENP6 inh = SENP6 protease inhibition. Q9GZR1. Recombinant SENP6 catalytic domain, aminoluciferin luminescence. inhibition, % at 10 µM. 1.8% of 330,000 active. AID 2599;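 active = inhibition above about 50% at the single tested dose, limit read from the data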
PPC-1+TRAIL kill = PPC-1 cancer cell killing with TRAIL present | PPC-1 cells + TRAIL, ATPLite viability luminescence | cell killing (% activity), % at 4 µM or 5 µM | 0.41% of 220,000 active;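 active = cell killing above 50% in the first pass at 4 µM, then a duplicate retest at 5 µM averaging 50% or more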
SENP7 inh = SENP7 protease inhibition | 1.5% of 330,000 active | AID 434973 | recombinant SENP7, Z-RLRGG-aminoluciferin luminescence, 40 min | inhibition, % at 5 µM | Q9BQF6;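 active = inhibition above about 50% at the single test dose, limit read from the data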
Target sequence (Q9BQF6 706-1050 limits assumed): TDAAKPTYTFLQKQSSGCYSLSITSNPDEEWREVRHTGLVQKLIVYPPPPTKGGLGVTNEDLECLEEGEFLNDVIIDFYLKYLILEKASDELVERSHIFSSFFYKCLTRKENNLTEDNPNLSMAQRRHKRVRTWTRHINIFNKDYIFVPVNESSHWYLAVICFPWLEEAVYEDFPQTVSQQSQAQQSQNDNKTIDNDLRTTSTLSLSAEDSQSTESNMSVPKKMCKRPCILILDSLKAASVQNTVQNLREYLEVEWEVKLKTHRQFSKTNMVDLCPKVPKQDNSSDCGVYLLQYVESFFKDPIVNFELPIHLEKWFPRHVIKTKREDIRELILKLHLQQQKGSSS
TRAIL sens C8 = sensitizes caspase-8 expressing cells to TRAIL; inhibition (viability loss, TRAIL sensitization), % at 10 µM; NB7+C8 cells + TRAIL, ATPlite viability luminescence; 1% of 360,000 active;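 active = compounds causing at least 50% loss of cell viability in the single-dose screen, relative to plate controls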
SENP8 block-2 = inhibitors of human SENP8 protease. Q96LD8. purified SENP8, Z-RLRGG-aminoluciferin cleavage, luminescence. inhibition, % at 10 µM. 1.2% of 330,000 active. AID 2540; in the data active = inhibition above about 50%
SENP8 conf = human SENP8 inhibition, confirmed; shares compounds with SENP7 inh; Recombinant SENP8, Z-RLRGG-aminoluciferin luminescence, 60 min; inhibition, % at 12.5 µM; 40% of 6,200 active; AID 488912;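 active = mean inhibition across replicates above about 50%, limit read from the data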
SENP6 confirm = confirmation of human SENP6 protease inhibitors; inhibition, % at 12.5 µM; shares compounds with SENP7 inh; 58% of 6,200 active; recombinant SENP6, Z-RLRGG-aminoluciferin luminescence
SENP7 confirm = confirmation of human SENP7 protease inhibitors; shares compounds with SENP7 inh; recombinant SENP7, Z-RLRGG-aminoluciferin luminescence, 40 min; inhibition, % at 12.5 µM; 69% of 6,200 active; AID 488917
Casp3 SENP sel = caspase-3 inhibition (SENP selectivity assay); 60% of 6,200 active; purified caspase-3, Z-DEVD-aminoluciferin luminescence, 60 min; shares compounds with SENP7 inh; AID 488918; inhibition, % at 12.5 µM;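 active = mean inhibition above about 50%, limit read from the data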
SENP luc ctr = counter-screen for SENP inhibitors: luminescence interference; shares compounds with SENP7 inh; 39% of 6,200 active; inhibition, % at 12.5 µM; AID 488919; Pre-incubated SENP8/Z-RLRGG-aminoluciferin, luciferase luminescence interference;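 active = mean inhibition above about 50% when retested at one dose, limit read from the data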
A number is an active result; 0 = inactive; - = not tested or not shown. In the library only some 3% were active in any assay of this set; here they are far more common.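 Rule for the calls, unless noted: active = mean inhibition above about 50% in the one-dose retest (limit read from the data); inactive = the rest.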

SMILES	SENP8 block-1	SENP6 inh	PPC-1+TRAIL kill	SENP7 inh	TRAIL sens C8	SENP8 block-2	SENP8 conf	SENP6 confirm	SENP7 confirm	Casp3 SENP sel	SENP luc ctr
Nc1ccc2nc(-c3ccc(N)c(Cl)c3)[nH]c2c1	0	59.6	0	0	0	0	61.7	59.0	81.0	77.9	62.8
N/C(=N\OC(=O)c1ccc2c(c1)OCO2)c1ccc(Cl)cc1	0	87.0	0	0	0	76.1	0	67.6	94.4	86.2	0
O=C(/C=C\Nc1ccccn1)c1ccc(Cl)cc1	0	95	71	0	82	95	0	77	88	75	0
O=c1cc(-c2ccc(O)cc2)oc2cc(O)cc(O)c12	0	69.7	-	0	0	54.4	52.2	51.2	75.1	0	62.1
CCOC(=O)COn1c(-c2cccc(Cl)c2)nc2ccc([N+](=O)[O-])cc21	0	94	0	90	0	87	81	81	92	65	69
COc1ccc(C(CNC(=O)c2cc(S(=O)(=O)N3CCCC3)ccc2Cl)N2CCCC2)cc1 (stereo unspecified)	0	0	-	0	0	0	-	-	-	-	-
Cc1ccc(CNC(=O)CCC(=O)Nc2nnc(C)s2)cc1	0	0	-	0	0	0	-	-	-	-	-
O=C(Nc1ccccc1)Nc1cccc2nsnc12	0	95	0	95	0	91	96	96	100	92	90
COc1ccc(S(=O)(=O)N2CCN(C(=O)c3ccc(=O)[nH]n3)CC2)cc1OC	0	0	-	0	0	0	-	-	-	-	-
Cc1nc(SCc2nc3ccc(C(F)(F)F)cc3[nH]2)c2oc3ccccc3c2n1	0	0	-	0	0	0	-	-	-	-	-
O=C(Nc1cccnc1)c1cc(-c2ccco2)on1	0	0	0	58.3	0	0	0	0	63.5	79.0	0
O=C(CCCN1C(=O)/C(=C/c2ccccc2Cl)SC1=S)NCCCN1CCOCC1	0	52	-	0	0	0	50	0	65	0	0
COc1ccc(-c2cc3ncnc(Cl)c3s2)cc1	0	83	-	0	0	84	0	0	0	0	0
Cc1ccnc(NC(=O)CNC(=O)c2cccs2)c1	0	0	-	0	0	0	-	-	-	-	-
CCCc1noc(-c2ccc(-c3ccccc3)cc2)n1	0	0	0	68	0	50	0	0	55	50	0
O=C(O)c1cccc(N/N=C/c2ccc(OC(F)(F)F)cc2)c1	0	99	-	0	0	98	0	100	103	94	99
O=[N+]([O-])c1cc(/C=N/N2CCOCC2)cs1	0	0	-	0	0	0	-	-	-	-	-
c1ccc(-c2noc(C3CCCCC3)n2)nc1	0	59	0	55	0	0	0	50	83	79	0
Cc1cc(N/N=C/c2cccc(Cl)c2)nc(-n2nc(C)cc2C)n1	0	0	0	0	0	0	-	-	-	-	-
Cc1cc(C)c(NC(=O)COC(=O)c2nc3nccc(C)n3n2)c(Cl)c1	0	0	-	0	0	0	-	-	-	-	-
Nc1cc(C2CCCC2)nn1-c1ccccc1	0	62	0	0	0	0	0	0	77	81	55
CC1=NN(c2ccccc2)C(=O)/C1=C\c1ccc(Oc2ccc([N+](=O)[O-])cc2[N+](=O)[O-])cc1	41	0	0	68	0	0	0	0	0	0	0
NS(=O)(=O)c1ccc(N/N=C2/CCCCC2C2CCCCC2)c([N+](=O)[O-])c1 (stereo unspecified)	0	0	0	0	0	0	-	-	-	-	-
CC(=O)Nc1ccc(C(=O)Nc2cc(C)on2)cc1	0	0	-	0	0	0	-	-	-	-	-
CC(Sc1cccc[n+]1[O-])C(=O)NC1CCCCC1C (stereo unspecified)	0	0	-	0	0	0	-	-	-	-	-

Assay outcomes deposited in PubChem BioAssay by Sanford-Burnham Center for Chemical Genomics.
